PubChem BioAssay AID1159580 (chemical genetic matrix, 2015)
“And” between values parts separate entries of the source, which are not always exact repeats. Equal entries are not always repeated. Among all 5,500 compounds or so, about 2,000 (36%) were called active. Roughly 18% stayed inconclusive and do not appear here. No stated cut-off is given here; in the data, active means normalized growth mostly below about 0.91 (no sharp cut-off); inconclusive means no clear call, values can overlap the other calls; inactive means mostly above about 0.92. The list shows a part of the results.

Assay: chemical genetic growth profiling, strain panel (AID 1159580);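 further: tested at 20 µM; growth read once vehicle control cultures reached saturation at 30 °C; 1 = growth at the plate median or of vehicle wells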
Settings: S. cerevisiae deletion strains, growth OD

Measured: normalized growth

CC(C)=CCc1c(O)cc2oc(C)cc(=O)c2c1O
inactive: locus YAL013W, strain DEP1, stronger effect = lower value 0.96 | locus YAL021C, strain ccr4, stronger effect = lower value 1.01 | locus YAL026C, strain drs2, stronger effect = lower value 0.977 | locus YAL030W, strain snc1, stronger effect = lower value 0.986 | locus YBL061C, strain skt5, stronger effect = lower value 0.973 | locus YBR009C, strain hhf1, stronger effect = lower value 0.984 | locus YBR021W, strain FUR4, stronger effect = lower value 0.998 | locus YBR023C, strain chs3, stronger effect = lower value 0.953 | locus YBR171W, strain sec66, stronger effect = lower value 0.973 | locus YBR229C, strain ROT2, stronger effect = lower value 1.01 | locus YBR231C, strain swc5, stronger effect = lower value 0.98 | locus YBR279W, strain paf1, stronger effect = lower value 0.982 | locus YCL011C, strain gbp2, stronger effect = lower value 0.975 | locus YCL016C, strain dcc1, stronger effect = lower value 0.969 | locus YCL029C, strain bik1, stronger effect = lower value 0.986 | locus YCL061C, strain MRC1, stronger effect = lower value 0.973 | locus YCL069W, strain vba3, stronger effect = lower value 1.01 | locus YCR088W, strain abp1, stronger effect = lower value 0.957 | locus YDL005C, strain med2, stronger effect = lower value 0.981 | locus YDL035C, strain GPR1, stronger effect = lower value 0.912 | locus YDL040C, strain nat1, stronger effect = lower value 0.986 | locus YDL074C, strain BRE1, stronger effect = lower value 0.947 | locus YDL101C, strain DUN1, stronger effect = lower value 0.993 | locus YDL185W, strain tfp1, stronger effect = lower value 0.98 | locus YDL192W, strain arf1, stronger effect = lower value 0.93 | locus YDR001C, strain nth1, stronger effect = lower value 0.976 | locus YDR069C, strain doa4, stronger effect = lower value 1 | locus YDR137W, strain rgp1, stronger effect = lower value 0.855 | locus YDR159W, strain sac3, stronger effect = lower value 0.983 | locus YDR162C, strain NBP2, stronger effect = lower value 0.903 | locus YDR297W, strain sur2, stronger effect = lower value 0.973 | locus YDR318W, strain mcm21, stronger effect = lower value 0.929 | locus YDR334W, strain swr1, stronger effect = lower value 0.985 | locus YDR335W, strain msn5, stronger effect = lower value 0.972 | locus YDR388W, stronger effect = lower value 0.977 | locus YDR392W, strain spt3, stronger effect = lower value 0.87 | locus YDR502C, strain sam2, stronger effect = lower value 0.963 | locus YEL003W, strain gim4, stronger effect = lower value 0.976 | locus YEL037C, strain rad23, stronger effect = lower value 0.993 | locus YEL061C, strain CIN8 (second series), stronger effect = lower value 0.979 | locus YEL061C, strain CIN8, stronger effect = lower value 1 | locus YER015W, strain faa2, stronger effect = lower value 0.983 | locus YER016W, strain bim1, stronger effect = lower value 0.965 | locus YER110C, stronger effect = lower value 0.989 | locus YER111C, strain swi4, stronger effect = lower value 1 | locus YER155C, strain BEM2 (second series), stronger effect = lower value 0.973 | locus YER155C, strain BEM2, stronger effect = lower value 0.992 | locus YER167W, strain BCK2, stronger effect = lower value 0.932 | locus YFR010W, strain ubp6, stronger effect = lower value 0.98 | locus YGL078C, strain dbp3, stronger effect = lower value 0.987 | locus YGL167C, strain pmr1, stronger effect = lower value 0.996 | locus YGL173C, strain kem1, stronger effect = lower value 0.985 | locus YGL227W, strain vid30, stronger effect = lower value 0.968 | locus YGL240W, strain doc1, stronger effect = lower value 0.968 | locus YGL248W, strain PDE1, stronger effect = lower value 0.965 | locus YGL253W, strain hxk2, stronger effect = lower value 0.964 | locus YGR078C, strain PAC10, stronger effect = lower value 0.959 | locus YGR135W, strain pre9, stronger effect = lower value 1 | locus YGR252W, strain gcn5, stronger effect = lower value 0.878 | locus YHR027C, strain rpn1, stronger effect = lower value 0.999 | locus YHR030C, strain SLT2, stronger effect = lower value 1 and 0.999 | locus YHR079C, strain IRE1 (second series), stronger effect = lower value 1 | locus YHR079C, strain IRE1, stronger effect = lower value 0.971 | locus YHR094C, strain hxt1, stronger effect = lower value 0.999 | locus YHR129C, strain ARP1, stronger effect = lower value 0.987 | locus YIL066C, strain RNR3, stronger effect = lower value 0.95 | locus YIL073C, strain SPO22, stronger effect = lower value 1.01 | locus YIR030C, strain dcg1, stronger effect = lower value 0.988 | locus YJL092W, strain hpr5, stronger effect = lower value 0.975 | locus YJL095W, strain BCK1 (second series), stronger effect = lower value 0.97 | locus YJL095W, strain BCK1, stronger effect = lower value 0.928 and 0.969 | locus YJL115W, strain asf1, stronger effect = lower value 0.984 | locus YJL129C, strain trk1, stronger effect = lower value 0.951 | locus YJL134W, strain LCB3, stronger effect = lower value 1 | locus YJL154C, strain vps35, stronger effect = lower value 0.983 | locus YJL164C, strain tpk1, stronger effect = lower value 0.929 | locus YJL166W, strain qcr8, stronger effect = lower value 0.972 | locus YJL168C, strain set2, stronger effect = lower value 0.999 | locus YJL187C, strain SWE1 (second series), stronger effect = lower value 0.966 | locus YJL187C, strain SWE1, stronger effect = lower value 0.98
active: locus YDR101C, strain arx1, stronger effect = lower value 0.907 | locus YDR195W, strain ref2 1.16 [resistant] | locus YGL086W, strain mad1, stronger effect = lower value 0.915 | locus YHR013C, strain ard1, stronger effect = lower value 1.21 [resistant] | locus YHR142W, strain chs7, stronger effect = lower value 0.851 | locus YHR200W, strain rpn10, stronger effect = lower value 0.915 | locus YIL125W, strain kgd1, stronger effect = lower value 0.904
